# Screening results from PubChem BioAssay.
# CYP2C19 inhib = blockers of cytochrome P450 2C19 activity – biochemical, luminescence, ADME assay, primary screen | P33261 | CYP2C19 Supersomes, luciferin-H EGE luminescence, 30 min | inhibition, % at 5 µM | 21% of 96,000 active | AID 778, 2007;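 active = CYP2C19 inhibition above a set limit at 5 µM in the primary screen, cut at about 50% in these data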;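 also: plate controls were negative control wells for no effect and 2.5 mM tranylcypromine positive control for full effect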
# Target sequence (P33261 whole entry, looked up): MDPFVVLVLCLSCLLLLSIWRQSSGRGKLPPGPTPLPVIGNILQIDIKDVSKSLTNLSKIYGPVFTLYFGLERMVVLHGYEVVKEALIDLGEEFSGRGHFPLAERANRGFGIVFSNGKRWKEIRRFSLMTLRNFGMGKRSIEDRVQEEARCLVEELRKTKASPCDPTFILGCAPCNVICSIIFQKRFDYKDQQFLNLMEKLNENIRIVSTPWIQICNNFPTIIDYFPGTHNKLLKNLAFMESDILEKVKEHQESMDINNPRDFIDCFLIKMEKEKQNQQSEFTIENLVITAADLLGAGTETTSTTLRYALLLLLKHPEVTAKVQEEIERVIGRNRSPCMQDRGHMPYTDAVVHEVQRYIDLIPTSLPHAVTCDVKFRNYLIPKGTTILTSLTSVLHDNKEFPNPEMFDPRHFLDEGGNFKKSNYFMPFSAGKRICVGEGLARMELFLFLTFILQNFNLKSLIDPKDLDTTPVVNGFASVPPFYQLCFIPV
# CYP2C19 act = human CYP2C19 activators, primary screen, biochemical, luminescence; recombinant CYP2C19, luciferin-H EGE luminescence; stronger effect = higher value; 0 = fully inhibited enzyme, 1 = untreated enzyme; activation factor at 5 µM; 96,000 tested, under 10 active; AID 1025, 2008;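 active = activation factor of at least 2 at 5 µM in the primary screen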;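 also: 0 = wells with 2.5 mM tranylcypromine and 1 = vehicle-only wells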
# Mac1 fbg inh = inhibitors of CD11b/CD18 adhesion to fibrinogen, primary screen, K562 cells, luminescence; ATPlite luminescence; Mn2+ added to activate the integrin; Integrin beta-2 (Homo sapiens) + Integrin alpha-M (Homo sapiens), P05107+P11215; 0.54% of 93,000 active; AID 1497, 2009; inhibition, % at 10 µM;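 active = primary inhibition of 50% or more at 10 µM, then 40% or more on retest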
# CYP2C9 activ = human CYP2C9 activators, primary screen, biochemical, luminescence; recombinant CYP2C9, luciferin-H conversion; stronger effect = higher value; factor 1 = untreated enzyme, 0 = blocked; activation factor at 5 µM; 1.4% of 96,000 active; AID 1024, 2008;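 active = activation factor of 2 or more for CYP2C9 at a 5 µM dose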;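 also: 0 = sulfaphenazole-blocked wells and 1 = vehicle-only wells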
# CYP2C9 inhib = blockers of cytochrome P450 2C9 activity – biochemical, luminescence, ADME assay, primary screen; P11712; CYP2C9 Supersomes, luciferin-H conversion; inhibition, % at 5 µM; 20% of 96,000 active;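 active = blocking of liver enzyme CYP2C9 beyond about 50% at 5 µM, limit read from the data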
# Mac1 fbg enh = enhancers of CD11b/CD18 adhesion to fibrinogen, primary screen, K562 cells, luminescence. Integrin beta-2 (Homo sapiens) + Integrin alpha-M (Homo sapiens), P05107+P11215. ATPlite luminescence. activation, % at 10 µM. 0.07% of 93,000 active. AID 1499, 2009;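 active = 10 µM primary screen giving 50% or more activity, confirmed by 40% or more on retest at that dose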
# * hit, by the source's call; x = not tested or not shown. A selection: hits, their analogues and other compounds. The true share with any hit is near 28%.
SMILES,CYP2C19 inhib,CYP2C19 act,Mac1 fbg inh,CYP2C9 activ,CYP2C9 inhib,Mac1 fbg enh
Cc1ccccc1NC(=O)c1c(O)c2cccc3c2n(c1=O)CCC3,1,1,-2,0.9,6,-2
COc1ccc(/C=C2/SC(=O)N(CC(=O)Nc3cc(C)on3)C2=O)cc1OC,x,x,2,x,x,76
Clc1ccc(CSc2nnc(Cn3cnc4ccccc43)o2)cc1,45,0.5,69,0.3,67*,-8
O=C1c2cccc3cccc(c23)C(=O)N1c1nccs1,-4,1,21,1.3,-25,1
COCCn1c(C)cc(C(=O)CSc2ccc3ccccc3n2)c1C,68*,0.3,16,1.6,-63,2
CCOC(=O)c1ccc(Nc2nc(-c3cccnc3)nc3ccccc23)cc1,66*,0.3,6,0.2,79*,9
COc1ccccc1OCc1nnc(SCC(=O)NCc2ccco2)n1Cc1ccco1,62*,0.4,16,0.4,58*,0
Cc1cccc(N2CCN(C(=O)Cc3cn(C)c4ccccc34)CC2)c1C,30,0.7,-16,1.3,-30,2
COc1ccc(N2CCN(C(=O)Cn3c(=O)[nH]c4ccsc4c3=O)CC2)cc1,-9,1.1,16,1.1,-12,2
Cc1c(/C=N/NC(=O)c2cc(=O)[nH]c(=O)[nH]2)c2ccccn2c1C(=O)c1ccccc1,9,0.9,-3,0.5,50*,-2
Cc1ccc2nsnc2c1S(=O)(=O)N(CCO)Cc1cc2cc3c(cc2[nH]c1=O)OCCO3,-2,1,-12,0.8,16,-1
CCN(C(=O)COC(=O)c1cc(-c2cccc3ccccc23)nc2ccccc12)C1CCS(=O)(=O)C1 (stereo unspecified),x,x,10,x,x,22
COc1ccc(N=C2C(=Nc3ccc(OC)cc3)N(c3ccc(OC)cc3)C(=S)N2c2ccccc2)cc1,4,1,2,0.2,78*,-2
Cc1cccc(-n2cnc(C(=O)N/N=C/c3ccccc3)c2)n1,-3,1,-35,0.9,9,2
O=C(CCNS(=O)(=O)c1ccc(Br)s1)N1CCCCC1,68*,0.3,-1,1.7,-66,2
COc1ccc(C(=O)NC2CCCCCC2)cc1S(=O)(=O)N1CCCc2ccccc21,-2,1,20,0.9,11,0
Brc1ccc2ncnc(NCc3ccccc3)c2c1,74*,0.3,-5,0.5,49,-1
N#Cc1nc(Cc2ccccc2)oc1NCCCn1ccnc1,92*,0.1,-13,0.2,77*,-4
CCC(=O)c1ccccc1OCCCn1cncn1,90*,0.1,-28,0.7,31,3
Cc1cc(NC(=O)CSc2nnc3c(C)cc4cc5c(cc4n23)OCO5)no1,2,1,3,0.9,13,-7
O=C(CN1C(=O)S/C(=C/c2cc(Br)cs2)C1=O)N1CCOCC1,x,x,1,x,x,-4
CC1(C)NC(=O)N(CCCCOc2ccc(Br)cc2Cl)C1=O,99*,0,12,0.3,66*,-1
O=C(OCC(=O)N1CCCC1)c1cccs1,5,1,-3,1,-4,-3
CC1(C)CC(=O)c2cnc(NC(=O)c3ccco3)nc2C1,3,1,-6,0.9,6,2
COCCNC(=O)c1ccccc1-c1nc(-c2ccccc2OC)no1,11,0.9,-2,0.8,19,-3
SMILES,CYP2C19 inhib,CYP2C19 act,Mac1 fbg inh,CYP2C9 activ,CYP2C9 inhib,Mac1 fbg enh
C#CCSc1nnc(CSc2nc3ccccc3s2)n1-c1ccccc1,85*,0.1,12,0,99*,0
CN1CCN(C(=S)NC(=O)/C=C/c2cccc3ccccc23)CC1,39,0.6,-2,3*,-201,-3
Cc1cccc(C(=O)Nc2nc(C)c(C(=O)Nc3ccc4c(c3)CCC4)s2)c1,24,0.8,x,0.4,58*,x
COc1ccc(C)cc1NC(=O)CN1CCN(c2ccccc2F)CC1,70*,0.3,0,0.7,34,9
CCOC(=O)CSc1nc(C2CC2)cc(-c2ccc(Cl)cc2)c1C#N,x,x,6,x,x,9
COC(=O)c1c(C)oc2ccc(OC(=O)c3cccs3)cc12,-1,1,7,0.1,85*,-1
COc1cc2c(cc1OC)C(c1ccc(-c3ccccc3Cl)o1)=NCC2,32,0.7,9,0.4,62*,1
CCOC(=O)C1=C(C)N=C2SC(C)C(=O)N2C1c1cccc(F)c1 (stereo unspecified),25,0.8,4,0.8,25,-7
COC(=O)N/N=C/c1cc([N+](=O)[O-])cc(Br)c1O,x,x,6,x,x,5
CCn1c(=O)cc(OCC(=O)Nc2ccc(C)cn2)c2ccccc21,17,0.8,12,0.7,25,-3
Cc1ccc(-c2csc(NC(=O)CSc3ncn(-c4ccccc4)n3)n2)cc1,64*,0.4,-5,0.3,67*,21
CC(=O)NC1(c2ccc(F)cc2)CCN(C(=O)Nc2ccc(F)cc2F)CC1,45,0.6,x,0.8,21,x
COc1ccccc1CNC(=O)c1csc(Cc2ccc(Cl)cc2)n1,60*,0.4,x,0.4,56*,x
Cc1ccc(NC(=O)NCc2ccc3c(c2)OCO3)cc1,51*,0.5,-2,0.7,31,2
CCCCn1c(-c2ccccc2)nc2c(=O)n(C)c(=O)[nH]c21,-1,1,8,0.3,67*,8
COc1ccc(CC(=O)OCC(=O)NCCc2ccccc2)cc1OC,x,x,5,x,x,1
CSc1nc2ncc3c(n2n1)CC1c2ccccc2CCN1C3=O (stereo unspecified),72*,0.3,-4,0.5,55*,-1
CCCC(=O)N=C1SC2CS(=O)(=O)CC2N1c1ccc(CC)cc1 (stereo unspecified),-3,1,x,0.9,10,x
Cc1cc2nc(SCCOC(=O)Nc3ccc(Cl)cc3)nc(C)c2cc1C,16,0.8,18,1,0,-6
CCN=C1Sc2nc3ccc(OCC)cc3cc2CN1CCOC,91*,0.1,-12,0,96*,0
Cc1onc(-c2ccccc2)c1C(=O)Nc1nc(-c2cc(F)ccc2F)cs1,-11,1.1,7,1.1,-14,1
Cc1ccc(CNC(=O)Nc2cccs2)cc1,51*,0.5,-6,0.9,10,3
CN(CC(=O)NC1CCCCCCC1)S(=O)(=O)c1cccc2cccnc12,75*,0.2,-6,1.1,-10,2
COC(=O)c1cn(C(=O)c2ccco2)c2ccccc12,-3,1,-3,0.8,17,-2
